Cy5 interf NS3h = enhances or quenches Cy5 fluorescence in NS3h assay; fluorescence interference ratio at 100 µM; Cy5-dT15 DNA with NS3h, fluorescence interference; actives lie on both sides; signal over control mean, under 1 quenches; 16,000 compounds, 6% hits;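 active = compound fluorescence over control fluorescence at most 0.8, a quencher, or at least a set upper limit, an enhancer; inactive = ratio between 0.8 and the set upper limit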
HCV NS3h FP = blocks HCV NS3 helicase binding to DNA; NS3h Cy5-dT15 DNA binding, fluorescence polarization; inhibition, % at 100 µM; 16,000 compounds, 1.6% hits;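 active = inhibition above the average over every tested compound plus 3 SD, cut at about 40% in these data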
* = called active by the depositor. Only some compounds are listed: those with a hit (about 7.6% of all), similar ones and a draw of the others.

SMILES | Cy5 interf NS3h | HCV NS3h FP
O=C(c1ccccc1[N+](=O)[O-])N1CCN(C/C=C/c2ccccc2)CC1 | 0.94 | -12
COC(=O)/C(=C/C(=O)c1ccc(C)cc1)Nc1c(C)n(C)n(-c2ccccc2)c1=O | 1 | 2
CS(=O)(=O)N(CC(N)=O)c1cccc(C(F)(F)F)c1 | 1 | 1
Cc1ccc(C(=O)Nc2ccc(S(=O)(=O)N3CCCC3)cc2)cc1 | 1.1 | 10
Cc1ccc(S(=O)(=O)NCCOc2ccccc2)cc1[N+](=O)[O-] | 0.93 | 13
Cc1ccc(/C=C/C(=O)Nc2ccc(Cl)cc2Cl)o1 | 0.92 | 26
CC(C)(C)CC(C)(C)N=C1NS(=O)(=O)c2cc([N+](=O)[O-])ccc21 | 0.61* | 3
O=C1NN(c2ccccc2)C(=O)/C1=C/c1ccc(-c2ccc(C(=O)O)cc2)o1 | 0.99 | 26
Cc1ccc(OCC(N)=O)c(Br)c1 | 1.1 | -13
O=[N+]([O-])c1cccc(S(=O)(=O)Nc2ccc(O)c(Cl)c2)c1 | 0.83 | 5
CC(C)(C)C(=O)/C=C(/O)C(=O)NCc1ccccc1 | 0.85 | 6
O=C(NC1CCS(=O)(=O)C1)/C(=C\c1ccc(Br)cc1)NC(=O)c1ccccc1 (stereo not drawn) | 1.3* | 8
N#Cc1cc([N+](=O)[O-])ccc1N=Cc1ccc(C#Cc2ccccc2)cc1 | 0.79* | 10
CN(C)c1ccc(/C=C2\C(=O)c3cccc([N+](=O)[O-])c3C2=O)cc1 | 0.94 | 49*
COc1ccc(C2C(=C(O)c3ccccc3)C(=O)C(=O)N2CC2CCCO2)c(OC)c1 (stereo not drawn) | 1.1 | 2
Cc1ccc(O)c(NC(=O)c2cnn3c(C(F)(F)F)cc(-c4ccco4)nc23)c1 | 0.58* | 1
CC(=O)Nc1cccc(C(=O)/C=C/c2ccc(/C=C/C(=O)c3cccc(NC(C)=O)c3)cc2)c1 | 1.2 | 14
CCOc1cccc(-c2nc3cc(C)ccc3o2)c1 | 1.1 | 0
Cc1nc2sc3c(c2c(=O)[nH]1)CCC3 | 0.63* | 2
CC(C(=O)O)N1C(=O)/C(=C/c2ccccc2)SC1=S (stereo not drawn) | 1.2* | 2
COc1ccc(S(=O)(=O)Nc2ccccc2C(N)=O)cc1Br | 1.1 | 1
CCOc1ccc(NC(=S)NC(=O)c2ccccc2)c([N+](=O)[O-])c1 | 1 | 9
O=C(N/C(=C/c1ccc(Br)cc1)C(=O)N1CCOCC1)c1ccccc1 | 1.1 | 9
COc1cc(OC)cc(C(=O)Nc2ccc(-c3nc4ncccc4o3)cc2)c1 | 1.1 | 1
O=C1c2cccnc2C(=O)N1c1ccc(Oc2ccc(N3C(=O)c4cccnc4C3=O)cc2)cc1 | 0.68* | 19
SMILES | Cy5 interf NS3h | HCV NS3h FP
O=C(Nc1cccnc1)N1CCOCC1 | 1 | -10
CCOC(=O)c1c(C)oc2ccc(OC(=O)c3ccccc3OC)cc12 | 0.9 | 13
O=C(Cc1ccc(F)cc1)NCC1CCCO1 (stereo not drawn) | 0.75* | 4
COC(=O)C(NC(=O)c1ccccc1Br)C(C)C (stereo not drawn) | 1 | 6
CCCCOc1ccccc1NC(=O)c1cc(OC)c(OC)c(OC)c1 | 1 | 7
COc1ccc(/C=C(\C#N)C(=O)Nc2ccccc2)c(C)c1 | 1.1 | 9
O=C(Nc1ccc(-c2cnc(-c3ccc(NC(=O)c4ccccc4)cc3)nc2)cc1)c1ccccc1 | 0.95 | 3
O=C1CSC2(N1)C1CC3CC(C1)CC2C3 (stereo not drawn) | 1.2* | -1
O=C(NCc1ccc(Cl)cc1)c1cnn2c(C(F)(F)F)cc(-c3ccco3)nc12 | 0.59* | 12
O=C(COc1ccc(Cl)cc1)Nc1ccc(I)cc1Cl | 1.2* | -1
CCOC(=O)c1c(NC(=O)c2cc3n(n2)C(C(F)(F)F)CC(c2ccco2)N3)sc(C)c1C (stereo not drawn) | 0.75* | 6
CCCC(=O)Nc1ccc(N2CCOCC2)cc1 | 0.74* | 3
Cc1ccc(/C=N\N=C/c2ccc(C)cc2)cc1 | 1 | 9
O=C1C(=O)N(CCCn2ccnc2)C(c2ccccc2[N+](=O)[O-])C1=C(O)c1ccc(Cl)cc1 (stereo not drawn) | 1 | -3
O=c1c2c(nc3cc(-c4cccc(Cl)c4)[nH]n13)CCS2 | 0.72* | -51
CCC(=O)Nc1ccc(NC(=O)c2ccc(Br)o2)cc1 | 1 | -3
CCCC(=O)N1CCN(c2ccc(C(=O)c3ccc(C)c(C)c3)cc2F)CC1 | 1 | -4
COc1ccc(N(CC(=O)Nc2ccc(C(=O)N3CCOCC3)cc2)S(=O)(=O)c2ccccc2)cc1 | 0.72* | 13
O=[N+]([O-])c1ccc(N2CCN(CCO)CC2)cc1NCCc1ccccc1 | 0.96 | 8
